# Laboratory results taken from publication PMC5540273 (PLoS ONE, 2017).
# Assays:
# TIE2 = system: T1, TIE2
# T1 construct: gene TEK
# TRKA = system: T2, TRKA
# T2 construct: gene NTRK1
# [1] = system: TYK2(JH1domain-catalytic)
# [2] = system: TYK2(JH2domain-pseudokinase)
# VEGFR2 = system: T3, VEGFR2
# T3 construct: gene KDR
# 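Note: kd values determined as follow-up on hits from a single-replicate KINOMEscan panel screen.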
smiles,measurement,setting,value
Cl.Cl.Cl.N#Cc1ccc(CCNc2nccc(-c3cccc(CN4CCNCC4)c3)n2)cc1 [GSK2137462],Kd,STK33,3.9 µM
same,Kd,WEE1,> 10 µM
same,Kd,WNK4,> 10 µM
CS(=O)(=O)Cc1ccc(Nc2nccc(-c3c(-c4cccc(NC(=O)C5CCCCC5)c4)nn4ncccc34)n2)cc1 [GSK350559],Kd,STK36,0.067 µM
CNCc1ccc2nc(NC(=O)c3ccc(C(C)(C)C)cc3)cn2c1,Kd,TAOK1,> 10 µM
same,Kd,TAOK3,> 10 µM
Cn1cncc1C(=O)NC1CCN(c2ccnc(Nc3ccc(F)cc3)n2)C1 (centres unmarked) [GSK1379717],Kd,TESK1,> 10 µM
same,Kd,TXK,> 10 µM
COc1cccc(CNC(=O)NC2CCN(c3ccnc(Nc4ccc(F)cc4)n3)C2)c1 (centres unmarked) [GSK1379723],Kd,TESK1,9.8 µM
same,Kd,TXK,> 10 µM
COc1ccc2cc(-c3nc(-c4ccccc4C(C)C)[nH]c3-c3ccncc3)ccc2c1 [SB-660566],Kd,TGFBR1,0.77 µM
same,Kd,TIE2,0.16 µM
Cc1nccc(-c2c(-c3ccc(F)cc3)ncn2CCCN2CCOCC2)n1.Cl [SB-282975],Kd,TIE2,> 10 µM
Nc1nccc(-c2c(-c3ccc(F)cc3)ncn2C2CCN(Cc3ccccc3)CC2)n1 [SB-219980],Kd,TNIK,4.1 µM
NS(=O)(=O)c1cccc(N/C=C2\C(=O)Nc3ccc(S(=O)(=O)Cc4c(Cl)cccc4Cl)cc32)c1 [GSK398099],Kd,TNIK,0.33 µM
O=C(Nc1n[nH]c2nc(-c3cccs3)c(Br)cc12)C1CC1 [SB-735297],Kd,TNNI3K,> 10 µM
O=C(Nc1n[nH]c2cc(-c3ccsc3)ccc12)C1CC1 [SB-732932],Kd,TRKA,3.1 µM
COC(=O)C(Cc1ccccc1)NC(=O)NC1CCN(c2ccnc(Nc3ccc(F)cc3)n2)C1 (centres unmarked) [GSK1379714],Kd,TRKA,1.5 µM
O=C1NC(=O)C(c2ccc(Cl)cc2)=C1Nc1ccc(O)cc1 [SB-340867],Kd,TTK,5.5 µM
CC(=O)c1c(C)c2cnc(Nc3ccc(N4CCNCC4)cn3)nc2n(C2CCCC2)c1=O,Kd,TTK,0.0092 µM
Cn1cncc1-c1cc2c(Nc3ccc(OCc4ccccc4)cc3)ncnc2cn1 [GW281179],Kd,[1],> 10 µM
CN1c2ccc(-c3ccc(C(N)=O)cc3)cc2-c2[nH]ncc2S1(=O)=O,Kd,[2],0.93 µM
Cn1cnc2c(N)ncnc21 [SKF-97623],Kd,VEGFR2,> 10 µM
same,Kd,VRK2,> 10 µM
O=C1NC(=O)C(c2ccc(Cl)cc2)=C1Nc1cccc(Cl)c1 [SB-317651],Kd,VRK2,> 10 µM
CNc1cc(-c2ccc3c(N)n[nH]c3c2)nc(N)n1 [GSK2224810],Kd,WNK4,> 10 µM
